Measurements taken from PubChem BioAssay (NCI).
Values joined by “and” are separate entries in the source; they are usually repeats but may differ in a detail not shown here. Equal values may be shown once. The panel holds about 79,000 compounds, 15% with a hit somewhere; the sample as a whole holds those more often. Cut-off read from the data, not from the text of the source: active = growth inhibition above about 70%; inactive = the rest.

How the values were obtained:
[1] = NCI Yeast Anticancer Drug Screen. Data for the rad50 strain (AID 155);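 note: 0% = growth of vehicle-only cultures of the same strain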; conditions: S. cerevisiae rad50 strain growth inhibition; at 50.0 µM; hits give high values
Summary of the method: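 Yeast carrying a defined DNA repair defect were exposed to test compounds, and growth was compared with vehicle-treated controls to give percent inhibition.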

[2] = NCI Yeast Anticancer Drug Screen. Data for the mec2-1 strain (AID 157); conditions: S. cerevisiae mec2-1 strain, at 50.0 µM, hits give high values
Summary of the method: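 Mutant yeast (mec2-1) grown with compound; growth inhibition relative to vehicle control reported.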

[3] = NCI Yeast Anticancer Drug Screen. Data for the sgs1 mgt1 strain (AID 161);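 note: 0% = growth of cultures given vehicle only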; conditions: S. cerevisiae sgs1 mgt1 strain, at 50.0 µM, hits give high values
Summary of the method: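 This yeast growth screen uses a strain with defined DNA-repair lesions; compound-treated growth is compared with vehicle-treated growth.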

[4] = NCI Yeast Anticancer Drug Screen. Data for the cln2 rad14 strain (AID 165);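 note: 0% = growth equal to vehicle treated cultures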; conditions: S. cerevisiae cln2 rad14 strain, at 50.0 µM, hits give high values
Summary of the method: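 Readout is yeast growth inhibition versus vehicle-treated controls, using a strain with cln2 and rad14 alterations exposed to compound.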

[5] = NCI Yeast Anticancer Drug Screen. Data for the bub3 strain (AID 167); conditions: S. cerevisiae bub3 mutant strain, at 50.0 µM, hits give high values
Summary of the method: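 Compounds were applied to a genetically altered yeast strain carrying a cell-cycle control defect. Growth inhibition was scored against vehicle-treated controls.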

[6] = NCI Yeast Anticancer Drug Screen. Data for the mlh1 rad18 strain (AID 175); conditions: S. cerevisiae mlh1 rad18 strain growth inhibition; at 50.0 µM; hits give high values
Summary of the method: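 Genetically defined yeast (DNA repair-deficient) exposed to compounds; growth inhibition determined relative to vehicle.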

Measured: growth inhibition

CC(=O)OCCN(CCOC(C)=O)C(C)=O
inactive: [1] 22.6% and -2.1% | [2] 5.7% and 8.4% | [3] 19.1% and 0.4% | [4] 7.3% and -18.9% | [5] -1.45% and -10.7% | [6] 17.9% and -3.75%

CN1C/C(=C\c2ccccc2[N+](=O)[O-])C(=O)/C(=C/c2ccccc2[N+](=O)[O-])C1
inactive: [1] -3.7% and -14.4% | [2] 14.9% and 28.8% | [3] 25.6% and -49% | [4] 4.85% and -8.9% | [5] 13.7% and 21.4% | [6] 16.8% and -29.1%

NC(=O)c1nnn(Cc2ccccc2)c1N
inactive: [1] 5.55% and 31.2% | [2] 5.6% and -1.5% | [3] -3.05% and -4.65% | [4] -4.65% and -1.95% | [5] 6.9% and -5.2% | [6] 9.6% and 3.3%

O=C(O)/C=C(\F)C(=O)O
inactive: [1] -9.8% and 14.7% | [2] -14.2% and 7.95% | [3] -3.05% and 10.9% | [4] -1.6% and -9.15% | [5] 3.65% and -20.8% | [6] 0.7% and 11.6%

N#CC(c1ccc([N+](=O)[O-])cc1)C(CC(=O)c1ccccc1)c1ccccc1 (configuration not stated)
inactive: [1] -1.3% and -14.2% | [2] -3% and -14.6% | [3] -15.2% and -17.2% | [4] -28.3% and -46.9% | [5] 37.8% and 12.6% | [6] 36.5% and 14.3%

CC(=O)c1c(-c2cccc3ccccc23)c(C#N)c(=S)n(C2OC(CO)C(O)C(O)C2O)c1C (configuration not stated)
inactive: [1] -18.7% and 15.5% | [2] 12.1% and 15% | [3] 2.25% and 32% | [4] 12.3% and 28.2% | [5] 21.1% and 32.1% | [6] 1.55% and 44.9%

COC1OC2COCOC2C(O)C1O (configuration not stated)
inactive: [1] 16.4% and 11.6% | [2] 17.1% and 7.85% | [3] 10.9% and 1.8% | [4] -53.6% and -34.5% | [5] 14.9% and 8.8% | [6] -4.9% and 5.65%

Cc1[nH]n(-c2ccc(S(=O)(=O)O)cc2)c(=O)c1N=Nc1ccccc1
inactive: [1] -0.4% and -2.2% | [2] 6.55% and -21.9% | [3] -10% and 2.1% | [4] 0.95% and 8.8% | [5] 10.8% and 4.1% | [6] -0.6% and 15.1%

C=C1C(=O)OC2C1CCC(C)C1CCC(=O)OC12C (configuration not stated)
inactive: [1] 50.9% and -7.2% | [2] 58.8% and -1.4% | [3] 43.1% and 17.2% | [4] 35% and 18.6% | [5] 64% and 13.6% | [6] 54.5% and 3.8%

CC(=O)Nc1ccccc1Cl
inactive: [1] 31.6% and 6% | [2] 6.7% and -9.05% | [3] 14.2% and -20.4% | [4] 24.9% and -20.1% | [5] 20.2% and -15.1% | [6] -11.4% and 21.4%

O=P(O)(O)Oc1ccccc1
inactive: [1] -10.4% and -8.3% | [2] -6.25% and 6.05% | [3] -16.7% and 6.55% | [4] -9.8% and -9.95% | [5] -0.05% and -3.3% | [6] -12.1% and 9.2%

CC(=O)OC1OC(C)C(OC(C)=O)C(OC(C)=O)C1OC(C)=O (configuration not stated)
inactive: [1] 6.8% and 1.65% | [2] -4.1% and 1.8% | [3] -5.85% and 11.7% | [4] -0.15% and 4.05% | [5] 4.5% and -4.2% | [6] -15.6% and 10.3%

O=C1CC(=P(c2ccccc2)(c2ccccc2)c2ccccc2)C(=O)O1
inactive: [1] 24.1% and -0.65% | [2] 24.5% and -1% | [3] 13.2% and 0% | [4] 14.7% and 9.8% | [5] 10.8% and -4.15% | [6] 12.2% and 5.5%

C1CN(CCN2CCOCC2)CCO1
inactive: [1] 0.9% and 7.9% | [2] 18.1% and 13% | [3] 9.35% and 13.6% | [4] -26.6% and -40.6% | [5] 10.6% and 28.9% | [6] 7.7% and 14%

Cc1ccc(NC2=CC(=O)C(=O)c3ccccc32)cc1
inactive: [1] 30% and 22.6% and 45.2% | [2] 40.7% and 36% and 14.1% | [3] 25% and 26.8% and 32.3% | [4] 5.55% and 8.9% and 30.9% | [5] 25.1% and 26.9% and 54.6% | [6] 15.4% and 60.9% and 33.4%

O=C1C=CC(=O)O1 (tested in a mixture with another compound)
inactive: [1] 13.5% and 5.85% | [2] 18% and 1.85% | [3] 10.6% and 2.55% | [4] 38.1% and 4.45% | [5] 30.9% and 17% | [6] 22.4% and 13.3%

O=C1C(c2ccccc2)=C(c2ccccc2)C(c2ccccc2)=C1c1ccccc1
inactive: [1] 36.6% and 12.2% | [2] -3.9% and 8.35% | [3] 15.8% and 25.2% | [4] -14% and -2.4% | [5] 0.25% and 12.2% | [6] 18.7% and 8.9%

S=C(S)NCCNC(=S)S.[Cu+2]
inactive: [1] 1.15% and 27.4% | [2] -8.7% and -11.9% | [3] -0.6% and 6.45% | [4] -41.2% and -56.4% | [5] -18.2% and -14.6% | [6] 5.3% and -15.5%

CN(/N=C/c1ccccc1)C(=N)N
inactive: [1] -3.6% and 5.4% | [2] -5.4% and 4.15% | [3] -10.2% and 13.2% | [4] -40.6% and 11.2% | [5] -12.8% and -5.6% | [6] -2.3% and 2.05%

CN1C(=O)N/C(=C\c2ccc(S(=O)(=O)N/N=C\C(O)C(O)C(O)C(O)CO)cc2)C1=O (configuration not stated)
inactive: [1] 2.65% and 7.85% | [2] 8.3% and 22.2% | [3] 17.9% and -4.2% | [4] 7.65% and 3.75% | [5] -19.1% and -1% | [6] 15.3% and 41.5%

O=C(O)CN(CCO)CCO
inactive: [1] -17.9% and -21.6% | [2] 7.65% and -16.6% | [3] 21.4% and 12.2% | [4] -29.1% and 1.45% | [5] -27.9% and -16.8% | [6] -18% and 10.1%

NC(Cn1ccc(=O)c(O)c1)C(=O)O (configuration not stated)
inactive: [1] 9.8% and -0.85% | [2] 18.6% and 5.7% | [3] 7.35% and 21.9% | [4] 13.2% and 6.8% | [5] 10.7% and 11.4% | [6] -90.2% and 4.3%
